Hits are enriched below; roughly 3% of the tested compounds scored in any of these assays.
esBAF inh = Bmi1 luciferase reporter increase in mESCs, primary screen, esBAF inhibitor project, mouse ES cells, Bmi1 luciferase knock-in, single point; 2% of 350,000 active; 24 h; 100% = twice the neutral-well signal; AID 602393, 2012; reporter increase, % at 12.5 µM; in the data active = activation above about 40%; inconclusive = no clear call, values can overlap the other calls;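 also: 0% = median of the plate's neutral control wells and 100% = double that signal; a rise in the Bmi1 reporter signal indicates esBAF inhibition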
MITF act = activators of MITF-driven TRPM1 promoter reporter, primary screen, cell-based, SK-MEL-5, luciferase, single point; SK-MEL-5 TRPM1-promoter luciferase, 24 h; % of positive control, neutral wells = 0; activation, % at 12.5 µM; 0.75% of 300,000 active; AID 588334, 2011;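 active = mean activation of at least 80% with every replicate also reaching 80%; inconclusive = mean reaches 80% but some replicate falls short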;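 also: 0% = neutral control wells and 100% = parthenolide positive control wells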
Wnt bcat act = Wnt/beta-catenin pathway activators, primary screen, cell-based, plate reader, single point; 1.2% of 300,000 active; AID 743398, 2014; activation, % at 9.35 µM; Wnt/beta-catenin reporter cell assay, activator; in the data active = activation above about 30%, passing the limit was not always enough; inconclusive = no clear call, values can overlap the other calls;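 also: 0% = neutral control wells and 100% = positive control wells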
C2C12 statin = suppressors of statin myotoxicity in C2C12 myotubes, primary screen, cell-based, single point, plate reader; 0.78% of 330,000 active; AID 602340, 2012; rescue of ATP level, % at 7.49 µM; C2C12 myotubes + simvastatin, ATP luminescence, 48 h; scaled: DMSO 0, geranylgeraniol control 100;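 active = mean ATP rescue above about 67%, or every replicate alone reaching that limit, limit read from the data, passing the limit was not always enough; inconclusive = no clear call, values can overlap the other calls; inactive = mean under the limit and some replicate under it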;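 also: myotubes were challenged with 10 µM simvastatin during compound exposure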
* = called active by the depositor; ? = inconclusive; nt = no result given.

SMILES | esBAF inh | MITF act | Wnt bcat act | C2C12 statin
C/C(=N\O)c1sc(-c2ccccc2)nc1C | nt | 36 | 64* | nt
Cc1cnc(C(=O)Nc2ccc(C)c(S(=O)(=O)N(C)C)c2)cn1 | nt | 0 | 0 | nt
CN(C)c1ccc(N=Nc2ccc(C(=O)O)cc2)cc1 | nt | -65 | 7 | nt
COc1ccc2c(c1OC)C(=O)N(c1cccc(C)c1)C2 | 5 | 62 | nt | -23
COc1ccc(/C(N)=N/OC(=O)c2cccs2)cc1OC | nt | 84* | 8 | nt
O=C(OCc1csc(-c2ccccc2)n1)c1ccc(O)cc1 | nt | 98* | 1 | nt
O=C(C[C@H]1C[C@@H]2c3cc(NS(=O)(=O)c4ccc(F)cc4)ccc3O[C@@H]2[C@@H](CO)O1)N1CCOCC1 | -2 | nt | nt | 5
Cc1cccc(C(=O)OCC(=O)c2c(C)[nH]c3ccccc23)c1O | 73* | 82* | 37* | 6
CCCn1c2c(c(O)c(C(=O)NCc3ccccc3)c1=O)CCCC2 | -6 | 2 | -3 | -19
C[C@H](CO)N1C[C@H](C)[C@@H](CN(C)C(=O)CN2CCOCC2)Oc2cc(/C=C/c3ccccc3)ccc2S1(=O)=O | 0 | nt | nt | -3
O=C(NN=Cc1ccccc1Cl)c1ccccc1 | nt | nt | 63* | nt
Cc1c(NC(=O)c2ccc(C(C)(C)C)cc2)cccc1[N+](=O)[O-] | nt | 73 | 5 | nt
Cc1ccc(/C=N/Nc2nc3ccccc3[nH]2)s1 | nt | 40 | 156* | nt
COc1ccc(NC(=O)c2ccc3c(c2)n(C)c(=O)n3C)cc1 | 15 | -13 | 0 | -4
CN(C)C(=O)c1ccc(-c2ccc([C@@H]3[C@H](C#N)N(C(=O)C4CCCC4)[C@H]3CO)cc2)cc1 | 23 | nt | nt | -4
COc1ccc(-n2c(C)cc(C=O)c2C)cc1Cl | 9 | 6 | -6 | 102*
O=C(Nc1ccccc1F)N1[C@H](CO)[C@@H]2c3ccccc3NC[C@@H]21 | 63* | nt | nt | 31
CC(=O)c1ccc(Nc2nc(-c3cccnc3)cs2)cc1 | 52* | nt | 4 | -12
CCc1ccc(NC(=O)C2CCCCC2C(=O)O)cc1 (centres undefined) | nt | -6 | -9 | nt
CCOC(=O)N1CCN(C(=O)c2cc(-n3cnnc3)ccc2Cl)CC1 | 1 | 6 | 0 | 95*
CCCNC(=O)N(C)C[C@@H]1Oc2ncc(-c3cccc(C#N)c3)cc2C(=O)N([C@H](C)CO)C[C@@H]1C | 7 | nt | nt | 5
CCCN1CCC(=O)N([C@H](CSc2ccc(Br)cc2)c2ccccc2)CC1 | 51* | 89* | 20 | 16
C/C(=N/NC(=O)c1cc2ccccc2cc1O)C1C(=O)c2ccccc2C1=O | 51* | -5 | -3 | -12
CN1CCN(C(=O)C[C@H]2CC[C@@H]3[C@H](COC[C@H](O)CN3CC3CCOCC3)O2)CC1 | -4 | nt | nt | 3
O=C(NC1CCCCCCC1)c1cc([N+](=O)[O-])ccc1Cl | -5 | nt | 1 | -20
SMILES | esBAF inh | MITF act | Wnt bcat act | C2C12 statin
C=C1CC(C)OC(c2ccccc2OCC(O)CN2CCCCC2)C1 (centres undefined) | -5 | -1 | -1 | 115*
Fc1ccc(-c2nn3c(C4COc5ccccc5O4)nnc3s2)cc1 (centres undefined) | 42* | nt | nt | 30
O=c1c2ccccc2nc(-c2ccco2)n1Cc1ccccc1 | 52* | 96* | nt | 1
CN(C)/C=C/C(=O)c1ccc(N2CCN(c3ncc(C(F)(F)F)cc3Cl)CC2)cc1 | 18 | -27 | nt | 134*
Cc1ccc(NC(=O)c2noc3c2CCC3)cc1C | nt | 47 | 33* | nt
COc1ccc(C(=O)N2CCC(C(=O)c3ccc(F)cc3)CC2)cc1 | -2 | nt | 0 | 4
Cc1ccc([C@H]2C[C@@H](O)[C@H](n3cc(C4CC4)nn3)CN2Cc2cccs2)cc1 | 1 | nt | -2 | 7
O=C(Nc1ncc(Cc2ccccc2)s1)c1cccs1 | -17 | 66 | nt | -1
CC(=O)N[C@H]1CC[C@H](CC(=O)NCc2ccc(Cl)cc2)O[C@H]1CO | -4 | nt | nt | -1
O=C(C1COc2ccccc2O1)N1CCc2ccccc2C1 (centres undefined) | 47* | nt | nt | 14
O=C(N[C@H]1CC[C@H](CCn2cc(Cc3ccccc3)nn2)O[C@H]1CO)c1ccccn1 | 3 | nt | nt | 7
Nc1nnc(SCC(=O)c2ccc3ccccc3c2)s1 | 52* | nt | nt | nt
O=C(CNCc1ccc(Cl)cc1)Nc1ccc2c(c1)OCCO2 | nt | 2 | 8 | nt
CC(=O)N(C)C[C@H]1Oc2ncc(C#C[C@@H](C)O)cc2C(=O)N([C@@H](C)CO)C[C@H]1C | 0 | nt | nt | 4
O=C(Nc1ccc(NC(=O)c2cc3ccccc3o2)cc1)c1ccco1 | 0 | 6 | 0 | -9
CNC[C@@H]1Oc2c(NS(=O)(=O)c3c(C)noc3C)cccc2C(=O)N([C@H](C)CO)C[C@@H]1C | -4 | nt | nt | 17
COCC(=O)Nc1ccc2c(c1)[C@@H]1C[C@H](CC(=O)NCc3ccccn3)O[C@@H](CO)[C@@H]1O2 | 3 | nt | nt | -4
COc1ccc(OC)c(C(=O)COC(=O)c2ccccc2O)c1 | 42* | nt | nt | 6
Cc1noc(C)c1S(=O)(=O)N(C)C[C@@H]1Oc2ccc(NS(=O)(=O)c3cccs3)cc2CC(=O)N([C@H](C)CO)C[C@H]1C | 3 | nt | nt | -15
CCc1nnc(NC(=O)CSc2ccc(-c3nc4ccccc4[nH]3)cn2)s1 | ? | 87* | nt | -27
CSc1nnc2c(n1)[nH]c1c(C)cccc12 | 25 | 17 | nt | 0
Cc1ccc(S(=O)(=O)Nc2ccc3c(c2)CC(=O)N([C@@H](C)CO)C[C@@H](C)[C@@H](CN(C)S(=O)(=O)c2ccc(C)cc2)O3)cc1 | -10 | nt | nt | 19
COc1cccc(/C=C2\SC(N3CCC(C)CC3)=NC2=O)c1OC | 7 | 17 | 1 | -9
Cc1cc(C)c2nc(N3CCC(C(=O)N4CCN(c5ncccn5)CC4)CC3)sc2c1 | 1 | -5 | nt | 4
COc1ccccc1CNC(=O)C[C@H]1C[C@H]2c3cc(NS(=O)(=O)c4ccc(F)cc4)ccc3O[C@H]2[C@H](CO)O1 | 13 | nt | nt | -1
Cc1cc(-c2nnc(CCC(=O)NCc3cccc(C(F)(F)F)c3)o2)no1 | 12 | 3 | -2 | -3
O=C(OCc1ccccc1)c1ccc2c(c1)-c1ccccc1C2=O | nt | 113* | 41* | nt
C[C@@H]1CN([C@H](C)CO)C(=O)c2cc(C3=CCCCC3)cnc2O[C@H]1CN(C)S(C)(=O)=O | nt | nt | nt | 26
c1cncc(CSc2ccc(-c3ccc4c(c3)OCO4)nn2)c1 | 49* | 69 | 32* | 2
CCNC(=O)C[C@@H]1CC[C@H]2[C@H](COc3ccc(NC(=O)c4ccc(F)cc4)cc3C(=O)N2C)O1 | 5 | nt | nt | -12

Bioassay records (PubChem BioAssay)
